# Assay outcomes as filed in PubChem BioAssay.
# MITF inh = blocks human microphthalmia-associated transcription factor; AlphaScreen MITF homodimerization, bead proximity signal; inhibition, % at 2.6 µM; 0.91% of 650,000 active; AID 1259374; in the data active = inhibition above about 50%;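 note: 0% = vehicle wells with protein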
# FBW7 act = human FBW7 E3 ligase activation, primary screen. Q969H0. AlphaScreen FBW7–phospho-cyclin E peptide binding, activator screen. normalized activity (activation), % at 26.1 µM. 0.13% of 650,000 active. AID 1259310; in the data active = normalized activity above about 1.9%;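 note: purified mutant Fbw7 with reduced substrate affinity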
# TEAD-YAP inh = TEAD-YAP interaction inhibition | inhibition, % at 9.12 µM | AID 1259422 | 1.4% of 640,000 active | HEK-TIYL cells, TEAD-Gal4/YAP UAS-luciferase luminescence; in the data active = inhibition above about 32%;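 note: 0% = median of test compound wells and 100% = reference inhibitor wells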
# GPR151 ag = activates the human receptor GPR151; Q8TDV0; PathHunter beta-arrestin GPR151 cells, luminescence; activation, % at 11.2 µM; 1% of 650,000 active; AID 1508602; in the data active = activation above about 4.9%;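 note: 0% = median of compound wells and 100% = cells with positive control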
# Target sequence (Q8TDV0 whole entry, looked up): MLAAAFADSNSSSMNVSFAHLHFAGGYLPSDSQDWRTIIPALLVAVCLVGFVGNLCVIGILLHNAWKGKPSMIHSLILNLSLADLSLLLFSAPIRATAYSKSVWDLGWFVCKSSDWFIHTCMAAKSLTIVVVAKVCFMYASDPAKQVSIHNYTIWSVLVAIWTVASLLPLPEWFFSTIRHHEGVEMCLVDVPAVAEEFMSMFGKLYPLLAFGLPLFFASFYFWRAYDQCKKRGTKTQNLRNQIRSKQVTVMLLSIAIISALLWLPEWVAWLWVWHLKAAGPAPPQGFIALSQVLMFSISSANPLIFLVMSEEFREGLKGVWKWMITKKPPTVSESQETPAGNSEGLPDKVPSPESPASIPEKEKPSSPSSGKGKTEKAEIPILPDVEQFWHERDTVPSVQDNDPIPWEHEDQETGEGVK
# GPR151 confirm = human GPR151 activation, confirmation screen; shares compounds with GPR151 ag; 6,700 tested, under 10 active; AID 1508609; activation, % at 11.2 µM; GPR151 PathHunter beta-arrestin cells, luminescence, 90 min; % of EA-reagent control over plate median;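 active = mean percent activation across replicates above the confirmation screen cutoff of 4.91%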
# GPR119 counter = GPR119 activation, counter-screen for GPR151 activators; shares compounds with GPR151 ag; GPR119 PathHunter beta-arrestin cells, luminescence, 90 min; 0 = compound-well median, 100 = enzyme-acceptor control; activation, % at 11.2 µM; 0.3% of 6,700 active; AID 1508611;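 active = mean percent activation in the counterscreen above 29.09%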;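 note: counterscreen on off-target GPR119 to flag nonselective hits from the GPR151 activator screen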
# * marks the source's active call; other numbers are inactive results; . = not tested or not shown. Rows were chosen to be rich in hits. Some 3.4% of all compounds tested hit in one or more screens of this group.
SMILES,MITF inh,FBW7 act,TEAD-YAP inh,GPR151 ag,GPR151 confirm,GPR119 counter
O=C(N/N=C/c1ccccn1)c1cccc2ccccc12,4,0,-29,-1,.,.
O=C(Nc1cccc(Cl)c1)c1cncc(Br)c1,0,0,2,0,.,.
O=C(NC(=S)NNc1ccccc1)c1cc2ccccc2oc1=O,17,0,8,5.5*,1,13
CCC(C(=O)OC)n1cnc2scc(-c3cccc([N+](=O)[O-])c3)c2c1=O (centres undefined),1,0,-11,15*,1,8
Cc1nc(N2CCOCC2)c2oc3ccccc3c2n1,14,0,-3,7.4*,0,3
CCc1ccc(CNCc2cc(NC(=O)c3ccccn3)cc(C(=O)N(C)C)c2)cc1,-5,0,2,10*,1,10
COc1ccc(S(=O)(=O)NCc2csc(-c3cccnc3)n2)cc1OC,11,0,11,6.5*,1,8
CCOC(=O)c1cnc2ccc(OCC)cc2c1Nc1cccc(OC)c1,3,0,-1,0,.,.
CC1(C(=O)O)CCC(C(=O)Nc2ccc(Nc3ccccc3)cc2)C1(C)C (centres undefined),12,0,-1,1,.,.
COc1ccc(OC)c(CN2CCN(S(=O)(=O)c3ccccc3)CC2)c1,14,0,-4,-1,.,.
CCC(=O)Nc1ccc(C(=O)Nc2ccc(C#N)cc2)cc1,-4,0,-3,0,.,.
COc1ccc(NC(=O)c2cc3ccc(OC)cc3oc2=Nc2ccc(C(=O)O)cc2)c(OC)c1,-9,0,16,11*,0,15
Cc1cc(C)c(C)c(OCCOCCn2cnc3ccccc3c2=O)c1,-3,0,10,-1,.,.
COc1ccc2c(c1)CCC2C(=O)Nc1cc(Nc2ccccc2C(N)=O)ccn1 (centres undefined),-2,0,13,0,.,.
Fc1ccccc1C1CC(c2cccs2)Nc2ncnn21 (centres undefined),-1,0,7,1,.,.
CCc1cccc2c(/C=C3\NC(=S)N(CC)C3=O)cn(CC(=O)N3CCCC3)c12,1,0,2,1,.,.
COc1cccc(C2=CC(c3cccc(OC)c3OC)n3nnnc3N2)c1 (centres undefined),-1,0,30,0,.,.
O=C(CN1CCCc2ccccc21)Nc1ccc(Br)cc1,4,0,-3,12*,0,5
CC(=O)c1ccc(Cc2cnc(N)s2)cc1,5,0,8,8.9*,-1,6
CCc1cc2c(NCc3ccccc3)ncnc2s1,-21,0,17,2,.,.
CCOc1ccccc1/C=C1\Oc2c(ccc(O)c2CN2CCN(CCO)CC2)C1=O,2,0,1,6.8*,0,6
CCOC(=O)C(CC(C)C)N(Cc1ccccc1F)S(=O)(=O)c1ccc([N+](=O)[O-])cc1 (centres undefined),17,0,7,0,.,.
Cc1cccc(Nc2ccc(NCCNC(=O)c3ccc(F)cc3)nn2)n1,8,0,15,1,.,.
N#Cc1ccc(Oc2ccc(NC(=O)/C=C\C(=O)O)cc2)cc1,5,0,-5,5.3*,1,9
COc1cccc(C2CC(c3ccc(Cl)cc3)=NC(c3cccc(F)c3)N2)c1O (centres undefined),25,0,-21,2,.,.
CC1=CC(C)(C)N2C(=O)C(=O)c3cc(OS(=O)(=O)c4ccc(C)cc4)cc1c32,32,-1,12,0,.,.
Cn1nccc1Nc1ccc(N2CCC(C(=O)NCc3cccc(C(F)(F)F)c3)CC2)nn1,-3,0,11,5.2*,1,1
CCc1c(C)nc2ncnn2c1N1CCC(C(=O)Nc2ccc(C)cc2)CC1,9,0,12,-1,.,.
O=S(=O)(c1ccc2nc(-c3ccccc3)c(-c3ccccc3)nc2c1)N1CCOCC1,13,1,-7,0,.,.
CCOc1cc(/C=N/NS(C)(=O)=O)ccc1O,11,0,15,9.0*,0,-6
